Screening results deposited in PubChem by several laboratories.
S1P3 antag: blocks the human S1P3 receptor; Q99500; CHO S1P3 NFAT-BLA reporter, FRET fluorescence, antagonist mode; inhibition, % at 4.98 µM; hit rate 0.27% among 170,000; AID 485;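 active = inhibition above the plate cutoff, the mean inhibition of test wells on that plate plus 3 SD, cut at about 28% in these data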;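 note: cells challenged with S1P at its EC80 of 0.8 µM; blue over green emission ratio from cleaved BLA substrate after 4 h stimulation; 0% = S1P-stimulated wells and 100% = unstimulated DMSO-only wells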
Target sequence (Q99500 whole entry, looked up): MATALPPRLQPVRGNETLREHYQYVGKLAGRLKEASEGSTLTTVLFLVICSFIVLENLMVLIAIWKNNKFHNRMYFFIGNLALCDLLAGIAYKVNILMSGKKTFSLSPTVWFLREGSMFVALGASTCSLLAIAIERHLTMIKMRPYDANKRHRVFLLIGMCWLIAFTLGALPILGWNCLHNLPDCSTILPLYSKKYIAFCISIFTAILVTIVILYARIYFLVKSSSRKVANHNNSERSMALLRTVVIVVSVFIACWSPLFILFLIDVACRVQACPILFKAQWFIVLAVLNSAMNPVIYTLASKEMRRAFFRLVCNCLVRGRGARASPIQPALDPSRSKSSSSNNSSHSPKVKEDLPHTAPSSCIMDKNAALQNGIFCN
Cl transport mod: modulators of human KCC2 chloride dependent transport. Q9H2X9. KCC2 cells, thallium flux FluoZin-2 fluorescence. B-score of Tl+ flux slope (higher = more flux/activation; lower = inhibition) at 10 µM. hit rate 2.2% among 190,000;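 active = thallium flux slope and its plate-corrected score both differing from the plate sample mean at a set confidence after two filtering rounds, in either direction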;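 note: slope of fluorescence scaled to starting intensity during 10 to 20 s after thallium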
RAM inhibit: blocks the yeast RAM network; inhibition, % at 50 µM; AID 868; S. cerevisiae dse1pr::URA3 reporter, 5-FOA growth OD615, 2 d; analog-sensitive cbk1-as2 kinase mutant strain; hit rate 1.8% among 190,000;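 active = inhibition above a set limit, 3 SD over mean compound inhibition, cut at about 8.4% in these data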;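 note: 0% = DMSO-only wells with no growth and 100% = 10 µM 1-NA-PP1 full growth; inhibition rescues growth on 5-FOA so higher OD means more RAM inhibition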
ROMK mod: modulates human ROMK potassium channel activity; B-score at 10 µM; hit rate 2% among 130,000; P48048; AID 1918; Tet-inducible ROMK, thallium flux fluorescence; actives lie on both sides;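 active = signal ratio slope over the read window, or its plate-corrected B-score, at least 3 SD from the plate mean, either direction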;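 note: B-score of the F/F0 ratio slope over 7 to 12 s after thallium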
S1P4 ag: activates the human S1P4 receptor; O95977; S1P4-expressing cell line, agonist reporter assay; activation, % at 4.98 µM; hit rate 0.35% among 220,000; in the data active = activation above about 11%;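 note: 0% = DMSO vehicle and 100% = reference agonist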
S1P4 antagonist: blocks the human S1P4 receptor; S1P4-expressing cells, antagonist mode, reporter read-out; AID 1510; hit rate 0.26% among 220,000; O95977; inhibition, % at 4.98 µM; in the data active = inhibition above about 29%;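 note: 0% = wells stimulated with agonist and 100% = vehicle wells without agonist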
* hit, by the source's call; i = inactive; nt = not tested or not shown. Rows were chosen to be rich in hits. Some 5.1% of all compounds tested hit in one or more screens of this group.

SMILES	S1P3 antag	Cl transport mod	RAM inhibit	ROMK mod	S1P4 ag	S1P4 antagonist
COc1ccccc1CNC(=O)c1nn(-c2ccc(C)cc2)c(=O)c2c1c1ccccc1n2C	nt	0.43	9.4*	0.39	1	-9
CC(C)COC(=O)c1ccc2c(c1O)C(=O)c1ccccc1C2=O	nt	nt	8.8*	0.77	1	9
O=C(NCCCN1CCOCC1)c1c(O)c2cc(Br)cc(Br)c2[nH]c1=O	-20	0.026	nt	-3.3*	0	-8
NC(=O)C(c1ccc(Cl)cc1Cl)c1ncc(C(F)(F)F)cc1Cl (centres undefined)	nt	-1.8	-1	nt	2	-25
Oc1ccc(/C=N/NC(=S)Nc2cccnc2)cc1	7	-0.48	nt	nt	0	10
CCNC(=S)N(CCc1ccccc1C)Cc1cc2cc(OC)c(OC)cc2[nH]c1=O	-7	-1.3	3	-0.83	1	-10
COc1cccc(-c2cc(C(=O)Nc3cccc(O)c3)no2)c1	11	0.69	9.2*	nt	-1	-3
Cc1ccc(Oc2cc(C)nc(-c3ccccc3O)n2)cc1	-19	nt	9.4*	0.23	2	4
O=C(CSc1ccc(C(F)(F)F)cc1[N+](=O)[O-])Nc1ccc2ccccc2c1	4	0.19	5	nt	-2	1
CCC(=O)Nc1ccc(C(=O)NNC(=O)c2cccs2)cc1	nt	-0.65	1	nt	-1	-9
COc1ccc(CN2CCCCC2C)c(C)c1C (centres undefined)	13	nt	0	nt	2	-16
Cc1ccc2[nH]c(=O)c(CN(CC3CCCO3)C(=S)Nc3ccccc3)cc2c1 (centres undefined)	8	0.61	4	-0.05	1	-11
CN(C)C(=O)CCSc1nnc(-c2ccco2)o1	-5	0.74	1	-0.033	-2	1
Cc1ccc(NC(=O)COC(=O)c2ccc(OCc3c(C)noc3C)cc2)cc1S(=O)(=O)N1CCOCC1	-9	-0.8	11*	nt	2	-6
COc1ccc(/C=C\C(=O)NCc2ccc3[nH]c(C)cc3c2)cc1OC	-1	0	10*	0.76	1	-6
Cc1cc(C)c(C)c(S(=O)(=O)NC(C)C(=O)O)c1C (centres undefined)	-5	-0.88	nt	0.15	3	-4
CCOC(=O)c1cc2c(ccn2C)n1Cc1ccc(C#N)cc1	6	-1	10*	-0.18	2	-14
CCOC(=O)c1cnc(-c2ccccc2)nc1Oc1cccc(Cl)c1	nt	nt	8.9*	nt	0	-11
CSc1ccccc1NC(=O)c1cc(-c2cccnc2)nc2ccc(Br)cc12	-11	1.9	0	0.048	0	0
CCC(CC)C(=O)Nc1cccc(-c2nc3ccccc3o2)c1	61*	-1.1	2	nt	-1	-18
COc1ccc(C(=O)c2sc(NC(C)C)nc2N)cc1OC	nt	nt	-1	-4.2*	2	-17
CCOC(=O)c1c(C)n(OC)c2ccc3c(no[n+]3[O-])c12	nt	-2.6	4	nt	0	-1
CC1C/C(=C/c2ccccn2)C(=O)/C(=C/c2ccccn2)C1 (centres undefined)	2	0.24	5	-4.7*	-2	19
CCOc1ccc(CCNC(=O)C2CCN(S(=O)(=O)N3CCC(C)CC3)CC2)cc1OCC	1	-0.24	6	0.47	2	-10
C=CCC1(/C=N/O)CCOC(C)(C)C1 (centres undefined)	-9	0.13	nt	nt	0	-22
SMILES	S1P3 antag	Cl transport mod	RAM inhibit	ROMK mod	S1P4 ag	S1P4 antagonist
COc1ccc(CN2C(=O)c3ccccc3C(/C=N/OCc3ccc(Cl)cc3)C2=O)cc1 (centres undefined)	nt	nt	10*	nt	1	3
CC(=O)N1CCN(c2ccc(NC(=O)COc3ccc(Cl)cc3Cl)cc2)CC1	-5	-1.4	10*	nt	1	-15
Cc1nc(-c2cccnc2)sc1C(=O)Nc1ccc(C(F)(F)F)cc1	nt	nt	5	nt	1	-19
O=C(N/N=C/c1ccco1)c1cc([N+](=O)[O-])cc([N+](=O)[O-])c1	-11	5	0	0.71	2	-19
OC(CN1C2=NCCCN2c2ccccc21)c1ccc(Cl)cc1 (centres undefined)	82*	nt	3	nt	1	6
CCCc1ccc(Oc2c(-c3ccc(O)c(C)c3O)n[nH]c2C)cc1	28	0.00072	9.1*	nt	2	-12
O=[N+]([O-])c1ccc(N/N=C/c2ccc[nH]2)cc1	24	-1.7	8.9*	nt	-1	4
CCN(CCS(=O)(=O)c1ccc(Cl)cc1)C(=O)Nc1ccc(Cl)cc1	0	-0.41	nt	nt	-1	-5
